Laboratory results published in PubChem BioAssay.
Unmarked numbers belong to inactive results. Where a call stands in place of a potency, no number is given. For some assays here: Potency and affinity values are given separately. Activity calls are given as the source filed them. Unless noted, the rule behind the calls is not given here.

Experiments:
[1] = antimalarial activity against Dd2 strain (AID 2302;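 active = growth inhibition above 50% at the single 2 µM test dose, taken to imply half-maximal potency below 2 µM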); settings: P. falciparum Dd2 in RBCs, LDH growth readout, 72 h; at 2 µM; active compounds read high
[2] = human hepatoma cell viability loss – ATP luminescence, cytotoxicity control for P. falciparum antimalarial project, primary screen (AID 2303;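 active = inhibition above 50%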); settings: HepG2 viability, 24-48 h, at 10 µM, active compounds read high
[3] = target: L-lactate dehydrogenase (Plasmodium falciparum (isolate CDC / Honduras)) (UniProt Q27743); experiment: PfLDH activity inhibition – cell lysate, 3D7 strain, counter-screen for P. falciparum growth inhibition project (AID 2304); settings: P. falciparum 3D7 crude extract, LDH APAD/NBT absorbance; at 2 µM; active compounds read high
[4] = inhibition of 3D7 malaria parasite growth – strain 3D7 (AID 2306); settings: P. falciparum 3D7 erythrocytic growth, LDH absorbance, 72 h; at 2 µM; active compounds read high
[5] = target: Calcium-dependent protein kinase 1 (Plasmodium falciparum (isolate 3D7)) (UniProt P62344); experiment: PfCDPK1 kinase inhibitors, biochemical, TCAMS library (AID 1159585; cut-off not given, nearly all actives have IC50 up to about 0.98 µM;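 note: inhibitors leave more ATP so luminescence rises with inhibition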); settings: recombinant PfCDPK1, Kinase-Glo ATP depletion luminescence
[6] = target: Plasmodium falciparum protein kinase 6 (PK6, PF3D7_1337100) (UniProt Q8IDW1); experiment: PfPK6 kinase inhibitors, biochemical, TCAMS library (AID 1159586); settings: recombinant PfPK6, Kinase-Glo ATP depletion luminescence
[7] = target: Protein kinase 7 (PK7), Plasmodium falciparum 3D7 (PF3D7_0213400) (UniProt Q7YTF7); experiment: inhibition of Plasmodium PK7 catalytic activity – biochemical, TCAMS antimalarial set, Kinase-Glo luminescence (AID 1159587); settings: recombinant PfPK7, Kinase-Glo ATP depletion luminescence
[8] = target: Calcium-dependent protein kinase 4 (Plasmodium falciparum (isolate 3D7)) (UniProt Q8IBS5); experiment: PfCDPK4 kinase inhibitors, biochemical, TCAMS library (AID 1159588; cut-off not given, nearly all actives have IC50 up to about 0.91 µM); settings: recombinant PfCDPK4, Kinase-Glo ATP depletion luminescence
Sequence of Calcium-dependent protein kinase 4 (Plasmodium falciparum (isolate 3D7)) (Q8IBS5 whole entry, looked up): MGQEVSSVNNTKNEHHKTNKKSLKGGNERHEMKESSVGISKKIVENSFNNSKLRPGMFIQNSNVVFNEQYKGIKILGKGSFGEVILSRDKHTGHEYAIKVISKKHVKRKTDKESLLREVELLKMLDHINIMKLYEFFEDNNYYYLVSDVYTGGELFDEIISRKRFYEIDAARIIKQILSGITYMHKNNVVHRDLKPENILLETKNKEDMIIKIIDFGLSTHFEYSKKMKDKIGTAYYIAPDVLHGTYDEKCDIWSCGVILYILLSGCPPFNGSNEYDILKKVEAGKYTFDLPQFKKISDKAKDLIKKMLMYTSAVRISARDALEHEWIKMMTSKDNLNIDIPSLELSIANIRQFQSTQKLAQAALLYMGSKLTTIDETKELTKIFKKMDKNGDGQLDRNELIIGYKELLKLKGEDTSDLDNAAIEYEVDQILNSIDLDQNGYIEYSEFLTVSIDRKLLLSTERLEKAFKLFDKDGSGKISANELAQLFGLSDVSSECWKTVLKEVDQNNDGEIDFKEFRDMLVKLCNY

Sequence of L-lactate dehydrogenase (Plasmodium falciparum (isolate CDC / Honduras)) (Q27743 whole entry, looked up): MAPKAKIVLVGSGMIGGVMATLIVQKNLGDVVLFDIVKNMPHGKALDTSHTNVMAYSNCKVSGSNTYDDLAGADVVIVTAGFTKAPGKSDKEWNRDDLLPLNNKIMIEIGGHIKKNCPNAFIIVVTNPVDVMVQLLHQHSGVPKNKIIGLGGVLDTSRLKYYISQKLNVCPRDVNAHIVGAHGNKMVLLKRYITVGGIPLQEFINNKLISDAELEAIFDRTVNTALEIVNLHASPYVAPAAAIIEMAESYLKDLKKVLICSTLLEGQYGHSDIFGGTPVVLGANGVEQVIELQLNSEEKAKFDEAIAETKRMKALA
Sequence of Protein kinase 7 (PK7), Plasmodium falciparum 3D7 (PF3D7_0213400) (Q7YTF7 1-343): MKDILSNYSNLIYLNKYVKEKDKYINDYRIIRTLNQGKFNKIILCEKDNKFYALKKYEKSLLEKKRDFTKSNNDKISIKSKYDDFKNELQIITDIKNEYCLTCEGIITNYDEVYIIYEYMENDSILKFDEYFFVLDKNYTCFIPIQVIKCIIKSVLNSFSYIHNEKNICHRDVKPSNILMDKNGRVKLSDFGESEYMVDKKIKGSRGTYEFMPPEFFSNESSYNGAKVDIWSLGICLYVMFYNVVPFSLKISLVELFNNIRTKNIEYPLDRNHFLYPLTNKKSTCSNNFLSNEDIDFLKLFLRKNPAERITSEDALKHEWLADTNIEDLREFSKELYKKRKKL
Sequence of Calcium-dependent protein kinase 1 (Plasmodium falciparum (isolate 3D7)) (P62344 whole entry, looked up): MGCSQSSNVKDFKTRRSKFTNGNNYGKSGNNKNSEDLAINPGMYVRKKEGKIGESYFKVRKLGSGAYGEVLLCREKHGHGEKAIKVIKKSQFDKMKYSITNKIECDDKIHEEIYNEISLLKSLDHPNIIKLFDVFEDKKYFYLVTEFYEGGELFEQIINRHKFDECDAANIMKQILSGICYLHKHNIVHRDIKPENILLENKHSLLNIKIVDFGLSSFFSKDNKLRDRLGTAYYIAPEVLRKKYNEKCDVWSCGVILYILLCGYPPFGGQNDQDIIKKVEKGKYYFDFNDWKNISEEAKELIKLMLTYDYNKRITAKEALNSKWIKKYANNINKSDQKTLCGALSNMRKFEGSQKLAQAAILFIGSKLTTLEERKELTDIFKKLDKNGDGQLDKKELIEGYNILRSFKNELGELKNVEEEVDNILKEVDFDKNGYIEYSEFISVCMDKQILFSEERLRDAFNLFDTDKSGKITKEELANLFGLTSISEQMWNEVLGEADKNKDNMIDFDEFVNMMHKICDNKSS
Sequence of Plasmodium falciparum protein kinase 6 (PK6, PF3D7_1337100) (Q8IDW1 1-305): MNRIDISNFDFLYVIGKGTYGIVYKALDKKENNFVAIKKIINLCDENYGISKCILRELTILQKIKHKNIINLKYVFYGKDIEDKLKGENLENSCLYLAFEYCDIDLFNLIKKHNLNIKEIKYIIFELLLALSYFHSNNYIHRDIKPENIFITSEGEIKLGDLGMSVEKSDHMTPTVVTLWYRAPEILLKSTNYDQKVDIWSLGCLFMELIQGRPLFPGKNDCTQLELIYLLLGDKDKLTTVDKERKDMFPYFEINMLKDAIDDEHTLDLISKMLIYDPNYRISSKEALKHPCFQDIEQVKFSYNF

SMILES | growth inhibition [1] | inhibition [2] | inhibition [3] | growth inhibition [4] | outcome [5] | outcome [6] | outcome [7] | outcome [8]
CCCc1cc(OCCCOc2ccccc2)ccc1OCCCON1C(N)=NC(N)=NC1(C)C | 96% (active) | 68% (active) | 6% | 94% (active) | inactive | inactive | inactive | inactive
OC(CNCc1ccccc1OCc1ccccc1)c1cc(Br)cs1 (stereo not given) | 88% (active) | 16% | 5% | 97% (active) | inactive | inactive | inactive | inactive
Cc1ccc(O)cc1Nc1ccnc2ccc(C(C)(C)C)cc12 | 100% (active) | 6% | 3% | 100% (active) | inactive | inactive | inactive | inactive
O=C(Nc1cccc(C(F)(F)F)c1)c1cc([N+](=O)[O-])cc2cn[nH]c12 | 69% (active) | 60% (active) | 3% | 101% (active) | inactive | inactive | inactive | inactive
Nc1cccc(CNCc2ccc(-c3ccc(-c4nc5ccc(F)cc5[nH]4)s3)cc2)c1 | 93% (active) | 12% | 1% | 102% (active) | inactive | inactive | inactive | inactive
O=C(Cc1ccccc1)NC(c1ccc(Cl)cc1)c1ccc2cccnc2c1O (stereo not given) | 64% (active) | 50% (active) | -2% | 93% (active) | inactive | inactive | inactive | inactive
CCOC(=O)[C@H](Cc1cccc2ccccc12)NC(=O)[C@H](CCC(=O)OC(C)(C)C)NC(=O)c1ccc(N(C)Cc2cnc3nc(N)nc(N)c3n2)cc1 | 96% (active) | 66% (active) | -2% | 93% (active) | inactive | inactive | inactive | inactive
CC1(C)N=C(N)N=C(N)N1OCc1cccc(Cl)c1Cl | 75% (active) | 68% (active) | -1% | 92% (active) | inactive | inactive | inactive | inactive
O=C(Nc1ccc(C(=O)Oc2cccc3ccccc23)cc1)N[C@@H](Cc1ccc(O)cc1)C(=O)NC1CCN(Cc2ccc(O)cc2)C1 (stereo not given in full) | -5% | -1% | 1% | 87% (active) | inactive | inactive | inactive | inactive
OC(CNCc1ccccc1)c1cc(OCc2ccccc2)cc(OCc2ccccc2)c1 (stereo not given) | 76% (active) | -14% | 3% | 98% (active) | inactive | inactive | inactive | inactive
CC(=O)Nc1ccc(Cl)c(Cl)c1 | 98% (active) | 5% | 9% | 95% (active) | inactive | inactive | inactive | inactive
COc1ccccc1CNC(=O)c1ccc(N2CCN(c3ccncc3)CC2)cn1 | 17% | 16% | 2% | 96% (active) | inactive | inactive | inactive | inactive
O=C(Nc1ccc2c(c1)OCO2)c1cc(-c2cccnc2)cnc1NCc1ccc2c(c1)OCO2 | 1% | 2% | 2% | 87% (active) | inactive | inactive | inactive | inactive
COc1ccc(CNCc2ccc(-c3ccc(-c4nc5ccc(C(F)(F)F)cc5[nH]4)cc3)cc2)cc1 | 99% (active) | 75% (active) | 7% | 102% (active) | inactive | inactive | inactive | inactive
NC1CCN(c2nc(NCCCc3ccc(O)cc3)nc(NCc3ccccc3-c3ccccc3)n2)CC1 | 45% | 11% | 4% | 102% (active) | inactive | inactive | inactive | inactive
OCCC1CCN(Cc2ccc(-c3ccc(-c4nc5ccccc5[nH]4)cc3)cc2)CC1 | 98% (active) | 35% | 2% | 99% (active) | inactive | inactive | inactive | inactive
COc1ccccc1CCNc1nc(C)cc(N[C@@H](Cc2ccccc2)C(=O)NCCc2ccccc2)n1 | 89% (active) | 16% | -3% | 100% (active) | inactive | inactive | inactive | inactive
CCCCC([C@@H](Cc1ccc2ccccc2c1)C(=O)N[C@H](C(=O)NC)C(C)(C)C)N(O)C=O (stereo not given in full) | 97% (active) | -6% | 5% | 100% (active) | inactive | inactive | inactive | inactive
OCCn1c(CNCCCNc2nc3ccccc3[nH]2)cc2c(Cl)cc(Cl)cc21 | 0% | 29% | -6% | 95% (active) | inactive | inactive | inactive | inactive
Cc1ccc(F)c(NC(=O)c2c(-c3c(F)cccc3Cl)noc2C)c1 | 18% | 13% | 0% | 90% (active) | inactive | inactive | inactive | inactive

SMILES | growth inhibition [1] | inhibition [2] | inhibition [3] | growth inhibition [4] | outcome [5] | outcome [6] | outcome [7] | outcome [8]
O=C(Cc1cccc(O)c1)NCC(Cc1ccc(O)cc1)c1ccccc1 (stereo not given) | 97% (active) | -1% | 3% | 91% (active) | inactive | inactive | inactive | inactive
Cc1ccc(NC(=O)N2CCC(n3c(-c4ccccc4)nc4cccnc43)CC2)cc1F | 85% (active) | 23% | 2% | 96% (active) | inactive | inactive | inactive | inactive
CCCNCc1ccc(-c2ccc(CNC3Cc4ccccc4C3)cc2)nc1 | 32% | 23% | 1% | 97% (active) | inactive | inactive | inactive | inactive
O=C(NCCN1CCCC1)c1cccc(-c2ccc(-c3nc4ccc(F)cc4[nH]3)s2)c1 | 4% | 51% (active) | -1% | 100% (active) | inactive | inactive | inactive | inactive
CCCN(CCC)CCCOc1ccc(C(=O)c2c(-c3ccc(OCCCN(CCC)CCC)cc3)oc3ccc(Cl)cc23)cc1 | 95% (active) | 100% (active) | -8% | 96% (active) | inactive | inactive | inactive | inactive
COc1ccc2nccc([C@@H](O)CN3CC[C@H](NCc4cnc5c(c4)NC(=O)CS5)[C@H](F)C3)c2c1 | 90% (active) | -4% | -2% | 90% (active) | inactive | inactive | inactive | inactive
CC(C)CCn1c(Sc2ccc(C#N)c([N+](=O)[O-])c2)nnc1-c1ccccc1Cl | 38% | 20% | 3% | 93% (active) | inactive | inactive | inactive | inactive
COc1cc(NC(=O)N2CCc3ccc(OCCC4CCCN4C)cc32)cc(C(F)(F)F)c1 (stereo not given) | 42% | 5% | 3% | 101% (active) | inactive | inactive | inactive | inactive
COc1ccc(-c2cccc(CNCc3ccc(F)cc3)c2)cc1S(=O)(=O)NCCN1CCCC1 | 16% | 20% | 4% | 101% (active) | inactive | inactive | inactive | inactive
CCc1c[nH]c2c(N(c3ccccc3)S(C)(=O)=O)cc(C(=O)N[C@@H](Cc3ccccc3)[C@H](O)CNC(C)(C)CCCC(C)C)cc12 | 96% (active) | 99% (active) | -1% | 98% (active) | inactive | inactive | inactive | inactive
COc1ccc(C(=O)N[C@@H](CC(C)C)C(=O)NC2CC[C@@H](C)N(C(=O)Nc3ccc(Cl)cc3)CC2=O)cc1OCCN1CCOCC1 (stereo not given in full) | 91% (active) | 5% | 5% | 96% (active) | inactive | inactive | inactive | inactive
COc1ccc(O)cc1/C=N/Nc1ccnc2cc(Cl)ccc12 | 92% (active) | -5% | 3% | 103% (active) | inactive | inactive | inactive | inactive
Cc1cc2ncn(-c3ccnc(N4CCN(CCCN5CCCC5)CC4)n3)c2cc1C | 49% | 24% | -4% | 100% (active) | inactive | inactive | inactive | inactive
CCN1CCC(N(Cc2ccc(-c3ccc(C(F)(F)F)s3)cc2)C(=O)Cn2c(CCc3cccc(F)c3F)nc(=O)c3ccccc32)CC1 | 95% (active) | 47% | 7% | 93% (active) | inactive | inactive | inactive | inactive
CCn1ccc2c3c(N)nc(N)nc3ccc21 | 2% | 61% (active) | 6% | 99% (active) | inactive | inactive | inactive | inactive
Cc1cc(NCCc2cccc(F)c2)nc(/N=C(\N)Nc2cccc(C(F)(F)F)c2)n1 | 99% (active) | 42% | -1% | 102% (active) | inactive | inactive | inactive | inactive
CC(C)(C)NCc1cc(Nc2ccnc3cc(Cl)ccc23)ccc1F | 100% (active) | 21% | 6% | 101% (active) | inactive | inactive | inactive | inactive
Cc1ccc(Nc2nc(C)cc(Nc3cccc(NS(C)(=O)=O)c3)n2)cc1 | 8% | -3% | 0% | 96% (active) | inactive | inactive | inactive | inactive
CCN(CC)CCCNc1nccc(N2CCc3ncnc(Nc4ccc(OCc5cccc(F)c5)c(Cl)c4)c3C2)n1 | 95% (active) | 100% (active) | 7% | 101% (active) | inactive | inactive | inactive | inactive
CC(=O)Nc1nc(N)c2c(ccc3c2ccn3CC(C)C)n1 | 78% (active) | 66% (active) | -3% | 94% (active) | inactive | inactive | inactive | inactive
